Where “and” joins values, the source holds several entries; their conditions need not be identical. Identical values can stand only once. Results filed as inconclusive are left out. Calls of active or inactive are those of the source. Calls follow the shape of the dose curve; as a rule, active = well fitted inhibition curve with a large enough effect; inconclusive = small, poorly fitted or top-dose-only effect; inactive = no such curve, though single readings can be large or run the other way.
Test: Primary qHTS for inhibitors of nuclear receptor binding SET domain protein 2 (NSD2) in an RCH-ACV wild type WT cells (2C) (AID 1645877); also: nearly all actives have a fitted effect of over 70% in size
Settings: RCH-ACV (leukaemia line) NSD2 WT (2C) viability, CellTiter-Glo, 72 h; series mostly up to 44.9 µM; activity change, negative = cell killing: at the top concentration
% is scaled to controls: 0 for no effect and ±100 for the full control effect; potency is read from the fitted curve at half-maximal effect.

SMILES	Potency	activity change, negative = cell killing
COc1ccc(C2(C#N)CCC(C(=O)O)CC2)cc1OC1CCCC1 (configuration not stated)	inactive	
O=C(NOCC1CC1)c1ccc(F)c(F)c1Nc1ccc(I)cc1Cl	6.68 µM (active) and 20.5 µM (active)	
CC1Cc2ccccc2N1NC(=O)c1ccc(Cl)c(S(N)(=O)=O)c1 (configuration not stated)	inactive	
COC1=C(OC)C(=O)C(CCCCCCCCCCO)=C(C)C1=O	9.44 µM (active) and 18.6 µM (active)	
Nc1nc(Cl)nc2c1ncn2[C@H]1C[C@H](O)[C@@H](CO)O1	0.0417 µM (active)	
CC(=O)NC[C@H]1CN(c2ccc(N3CCOCC3)c(F)c2)C(=O)O1		3.97% (inactive)
CCCCN(CCCC)CCC(O)c1cc2c(Cl)cc(Cl)cc2c2cc(C(F)(F)F)ccc12 (configuration not stated)	16.6 µM (active)	
O=c1oc2cc(O)ccc2s1	20.9 µM (active)	
NS(=O)(=O)c1cc(C(=O)O)c(NCc2ccco2)cc1Cl		6.05% (inactive)
CCOc1cc(CC(=O)N[C@@H](CC(C)C)c2ccccc2N2CCCCC2)ccc1C(=O)O		-31.4% (inactive)
CCN(CC)CCOc1ccc(Cc2ccccc2)cc1	29.9 µM (active)	
Cc1cc2c(s1)Nc1ccccc1N=C2N1CCN(C)CC1	23.5 µM (active)	
Oc1ccc(-c2nc(-c3ccc(F)cc3)c(-c3ccncc3)[nH]2)cc1	14.8 µM (active)	
Cc1nc(-c2ccc(OCC(C)C)c(C#N)c2)sc1C(=O)O	inactive	
NC(=NCc1ccccc1)NC(=O)c1nc(Cl)c(N)nc1N	13.2 µM (active)	
CN(C)[C@@H](CCOc1cccc2ccccc12)c1ccccc1	23.7 µM (active)	
C=C(c1ccc(C(=O)O)cc1)c1cc2c(cc1C)C(C)(C)CCC2(C)C	inactive	
